# Screening results: PubChem BioAssay, National Center for Advancing Translational Sciences (NCATS)
# Only some compounds are listed: those with a hit (about 15% of all), similar ones and a draw of the others.
# Sm TGR inh: inhibitors of Schistosoma mansoni thioredoxin glutathione reductase | Q962Y6 | purified TGR, DTNB reduction, TNB absorbance 405 nm | Potency, µM (doses to about 114 µM), usual class: inhibitors | hit rate 3% among 360,000 | AID 485364; further: nearly all actives have a fitted effect of over 60% in size
#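 TGR 20 nM + NADPH 100 uM (dispensed conc.), cpd preinc 15 min RT; start with NADPH (500 uM addition) then DTNB (15 mM addition). Kinetic TNB absorbance, 405 nm filter. Four-parameter Hill fit across titration.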
# Pf growth 48h: inhibits P. falciparum growth in the first generation, 48 h | P. falciparum luciferase growth in erythrocytes, 48 h | Potency, µM (doses to about 28.7 µM), actives largely listed as inhibitors | hit rate 5.9% among 310,000 | AID 504832
#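 First compound was added to culture medium, then infected red cells at 0.1% parasitemia and 2% hematocrit (final). After incubation at 37 C under 5% CO2, luciferase detection reagent was dispensed and light output recorded.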
# SARS PLpro yeast: SARS-CoV PLP inhibition in yeast. Potency, µM (top dose mostly 32.9 µM), actives largely listed as activators. S. cerevisiae expressing SARS-CoV PLpro, growth rescue. hit rate 0.19% among 330,000. AID 485353; calls by dose curve; further: nearly all actives have a fitted effect of over 55% in size
# Pf growth 96h: P. falciparum growth inhibition at 96 hour, primary screen for plastid delayed-death inhibitors. AID 504834. hit rate 6.9% among 320,000. Potency, µM (top dose mostly 28.7 µM), hits mostly inhibitors. P. falciparum luciferase reporter growth, 96 h
#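 Luminescence readout: decreased luciferase signal marks inhibited growth of reporter-expressing P. falciparum in infected red cells (2% hematocrit, 0.05% parasitemia final), exposed to compound two generations (96 h, 37 C, 5% CO2).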
# HCV inh: inhibitors of hepatitis C virus infection; Huh7.5.1 HCVcc-Cre infection, luciferase reporter, 44 h; AID 651820; Potency, µM (titrated, usually from 41.8 µM), most hits filed as inhibitors; hit rate 3.4% among 340,000
#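 After 44 h co-culture of compound, cells and HCVcc-Cre (~0.5 moi), substrate is added for 15 min at room temperature and luciferase measured over 15 sec. Cells were seeded at 1,000/well and pre-cultured 4 h.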
# HCMV inh: inhibitors of human cytomegalovirus | AID 1259415 | HFF cells, HCMV-luciferase reporter, 72 h; active compounds read low | hit rate 4.5% among 410,000 | activity change, negative = inhibition, % at 57.5 µM; in the data active means activity change below about -60%; inconclusive means no clear call, values can overlap the other calls; inactive means above about -39%
#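 Screen run at 2 compound doses on HFFs infected with reporter HCMV, MOI 1 PFU/cell. Luciferase activity from cell lysates at 72 h post infection gave inhibition relative to buffer-only and Salinomycin wells.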
# Hits are given with their value; i = inactive; ? = inconclusive; nt = no result shown; ! = not confirmed by another sample; [ ] = another dose, or the depositor's remark. Unless noted, the call rests on the fitted dose curve; in most records, active means well fitted curve in the direction sought with a large enough effect; inconclusive means small, poorly fitted or top-dose-only effect, or another doubt; inactive means no such curve, though single readings can be large; an effect the other way counts as inactive or inconclusive.
SMILES,Sm TGR inh,Pf growth 48h,SARS PLpro yeast,Pf growth 96h,HCV inh,HCMV inh
CNS(=O)(=O)c1cccc(C(=O)OCC(=O)c2cc(C)n(CC3CCCO3)c2C)c1 (stereo not drawn),i,i,i,i,?,i
CCN(CC)c1ccc(C=Nc2cccc(S(=O)(=O)N3CCOCC3)c2)c(O)c1,nt,nt,i,nt,i,i
CCc1cc(=O)oc2cc3occ(-c4ccc(OC)c(F)c4)c3cc12,i,?,i,i,?,-68
CC(=O)N1CCc2cc(S(=O)(=O)NC3CCCc4ccccc43)ccc21 (stereo not drawn),i,i,i,i,?,-64
CC(=O)N1CCc2cc(Br)cc(S(=O)(=O)N3CCCCC3)c21,i,2.6µM,i,?,i,i
CCc1ccc(C(c2c(C)nn(-c3ccccc3)c2N)c2c(C)nn(-c3ccccc3)c2N)cc1,i,8.28µM,i,?,?,i
C=CCn1c(=O)/c(=C2/Sc3ccccc3N2CC)s/c1=C1/C(=O)NN=C1C,i,14.7µM,i,i,nt,nt
CCCN1C(=O)CC[C@@H](S(=O)(=O)c2ccccc2)[C@@H]1c1ccco1,nt,nt,nt,nt,nt,i
O=C(COc1ccc(-c2nnc(N3CCCCC3)c3ccccc23)cc1)N1CCCCC1,i,11.7µM,i,8.28µM,i,i
CCC(=O)N1CCc2cc(Br)cc(S(=O)(=O)NCCCN(C)Cc3ccccc3)c21,i,?,i,?,i,-67
CCOc1ccc(-c2cc3cc(OC)c(OC)cc3c(C)n2)cc1,i,i,i,i,?,i
Cc1cc(C(=O)CSc2nc3ccccc3c(=O)[nH]2)c(C)n1CC1CCCO1 (stereo not drawn),i,i,i,i,11.2µM,?
CNCC[C@H](Oc1cccc2ccccc12)c1cccs1,i,13µM,i,6.7µM,?,i
O=C(NCCc1cccs1)Nc1nnc([C@H]2C[C@H](O)[C@@H](CO)O2)s1,nt,nt,nt,nt,nt,i
CCOC(=O)C1CCN(C(=O)CSc2nc3ncccc3[nH]2)CC1,i,i,i,?,i,i
NC(N)=N/N=C/c1ccc2cccc(OCc3ccccc3)c2n1,i,?,i,?,13µM,i
O=c1[nH]c2ccccc2n1C1CCN(C(c2ccccc2OC(F)(F)F)c2nnnn2Cc2ccccc2)CC1 (stereo not drawn),nt,nt,nt,nt,nt,-69.4
CCC1CCc2c(sc(NC(=O)c3ccoc3C)c2C(N)=O)C1 (stereo not drawn),i,i,i,i,5.01µM,i
Cn1c(=O)c(C(=O)CN2CCN(Cc3ccc4c(c3)OCO4)CC2)c(N)n(Cc2ccccc2)c1=O,i,i,i,i,i,i
Cc1cccc(-n2c(=O)c3c(c4cc(C)ccc4n3C)n(CC(=O)N3CCCC3)c2=O)c1,i,nt,nt,nt,nt,i
O=C(Cc1ccc(N2CCNC2=O)cc1)N1CCCC(Nc2ccc(F)c(F)c2)C1 (stereo not drawn),i,?,i,?,?,-61.4
CCOC(=O)C1(CCOc2ccccc2)CCN(Cc2ccc(O)cc2)CC1,i,13µM,i,i,?,i
CC(O)CN(C)C (stereo not drawn),nt,i,nt,i,nt,nt
O=C(Nc1ccc(S(=O)(=O)N2CCCCC2c2cccnc2)cc1)c1ccc(F)cc1 (stereo not drawn),i,nt,nt,nt,nt,i
O=C(O)C1Cc2ccccc2N2CCCC12 (stereo not drawn),?,?,i,1.85µM,i,-61.1
SMILES,Sm TGR inh,Pf growth 48h,SARS PLpro yeast,Pf growth 96h,HCV inh,HCMV inh
Cn1cnnc1Sc1ccc(/C=C/C(=O)c2ccc(O)cc2)cc1[N+](=O)[O-],nt,?,i,?,i,-101.2
O=C(N/N=C/c1ccc(F)cc1)c1ccccc1,i,i,i,i,i,i
O=c1c2ccccc2nc(CSc2nnnn2-c2ccccc2)n1-c1ccccc1Cl,i,?,i,12µM,?,?
Cc1ccc(-c2nnc(N3CCN(C(=O)c4cccs4)CC3)c3ccccc23)cc1,i,8.28µM,i,4.65µM,?,i
N=c1sccn1CC(=O)Nc1ccc(S(=O)(=O)N2CCOCC2)cc1,i,i,i,?,i,-63
Cc1nc2cc(NC(=O)c3ccc(S(=O)(=O)N(C)c4ccccc4)cc3)ccc2o1,i,?,i,?,6.31µM,-69.3
COc1ccc(C2C(C(C)=O)=C(C)N=c3s/c(=C\c4ccco4)c(=O)n32)c(OC)c1 (stereo not drawn),?,?,i,i,i,i
CCOc1ccc(NC(=O)COC(=O)c2ccc(S(=O)(=O)N3CCOCC3)cc2)cc1,nt,nt,i,nt,i,i
O=C(OCCN1CCCCC1)c1ccc(Cl)cc1,i,nt,i[6.58 µM],i,i,i
CC(=O)NC(=S)c1c(N)n(Cc2ccccc2)c(=O)n(C)c1=O,i,?,i,i,i,nt
Cc1ccccc1NN=Nc1nc2c([nH]1)c(=O)n(C)c(=O)n2C,56µM,i,i,i,i,i
CCOC(=O)C1CCN(S(=O)(=O)c2cc(Br)cc3c2N(C(=O)CC)CC3)CC1,i,nt,nt,nt,nt,i
[O-]/[N+](=C/c1ccc(F)cc1)c1ccccc1,i,?,i,i,i,-79.9
c1ccc(CN2CCCC3(CCCN(Cc4nc(COc5ccccc5)no4)C3)C2)cc1 (stereo not drawn),i,11.7µM,i,i,i,i
COc1ccc(CNC(=O)c2cccc(NC(=O)N3CCSc4ncccc43)c2)cc1,i,nt,nt,nt,nt,?
Cc1cccc(COCC(Cc2ccccc2)N2CCN(C(=O)c3cc(Cl)cc(Cl)c3)CCC2=O)c1 (stereo not drawn),i,?,i,14.7µM,i[8.37 µM],nt
c1ccc2c(C[C@@H]3CNCCN3CC3CCCCC3)cccc2c1,i,?,i,11.7µM,?,-63.0
COc1cc2c(cc1OC)CN(C(=O)c1cccs1)CC2,i,0.657µM,i,i,i,i
CCc1ccc(S(=O)(=O)Nc2ccc3[nH]c(=O)sc3c2)cc1,i,nt,nt,nt,nt,i
O=C(COC(=O)C1CCN(S(=O)(=O)c2cc([N+](=O)[O-])ccc2Cl)CC1)Nc1ncc(Cl)cc1Cl,39.8µM,?,i,?,i,i
CCCn1c(SCC(=O)N(C)CC(=O)Nc2ccc(Cl)cc2)n[nH]c1=O,i,?,i,i,i,i
COc1cc2c(c(Br)c1N)-c1cc(Br)c(N)cc1C2=O,nt,nt,nt,nt,nt,i
CC(=O)NNC(=O)c1[nH]c2ccc(Br)cc2c1-c1ccccc1,i,i,i,i,i,i
CCC(C)(C)NC(=O)c1ccc(Sc2nncn2C)c([N+](=O)[O-])c1,i,i,i,i,i,i
